# Screens as filed in PubChem BioAssay.
# Many of the other results were omitted from the sample, so hits are more common in it than they were.
# HIV RNase H inh-1: HIV-1 RT RNase H inhibitors, primary screen, biochemical, fluorescence; inhibition, % at 10 µM; RT-RNase H RNA/DNA duplex cleavage; AID 565, 2006; Gag-Pol polyprotein (Human immunodeficiency virus type 1 group M subtype B (isolate …; actives 1.9% (n = 65,000); in the data active = inhibition above about 50%
# HIV RNase H inh-2: HIV-1 RT RNase H inhibitors, retest, confirmation, biochemical | AID 651, 2007 | Recombinant RT RNase H, fluorescent RNA/DNA duplex cleavage | shares compounds with HIV RNase H inh-1 | inhibition, % at 10 µM | actives 39% (n = 1,000); in the data active = inhibition above about 48%; inconclusive = no clear call, values can overlap the other calls
# Active calls of the source: *; ? = inconclusive.
SMILES,HIV RNase H inh-1,others
CC(=O)N1CCc2cc(S(=O)(=O)NC(CC(C)C)C(=O)Nc3cc(C(=O)O)ccc3C)ccc21 (configuration not stated),61*,HIV RNase H inh-2=22
Cc1cccc(Nc2n[nH]c(=S)s2)c1C,77*,HIV RNase H inh-2=85*
O=C(CN1CCC(O)(c2ccc3c(c2)OCO3)CC1)OC1CCCCC1,0,
Cc1ccc(-c2nc3ncccn3c2Nc2ccc3c(c2)OCCO3)o1,21,
CC(=O)N1CCN(c2ccc(NCc3ccc(C)cc3)cc2)CC1,0,
NS(=O)(=O)c1cc2c(cc1C(F)(F)F)NC(Cc1ccccc1)NS2(=O)=O (configuration not stated),-7,
CCSc1nc2c(c(=O)[nH]c(=O)n2C)n1Cc1ccc(Cl)cc1,-3,
CC(=O)c1cccc(NC(=O)CSc2nnc(-c3ccc(S(=O)(=O)N4CCCC4)cc3)o2)c1,21,
CC(=O)Nc1nc(-c2ccc(Br)s2)cs1,26,
Cc1cc2cc(C(c3nnnn3CC3CCCO3)N3CCCc4ccccc43)c(=O)[nH]c2cc1C (configuration not stated),52*,HIV RNase H inh-2=29
C=CCn1c(SCC(=O)NC(=O)NC2CCCC2)nnc1C1CCCCC1,-4,
COc1ccc(N2C(=O)C3CC(C)=C(C)CC3C2=O)c(OC)c1 (configuration not stated),-1,
CCOc1ccccc1N1CCN(c2nc3ccccc3nc2C(C#N)C(=O)OC)CC1 (configuration not stated),6,
CCSCc1nnc(SCC(=O)Nc2cccc(SC)c2)n1C,-14,
O=C(NCC1CCCO1)c1ccc2c(c1)C(=O)N(C1CCCCC1)C2=O (configuration not stated),6,
CC(C)(C)C1CCc2c(sc3c2C(=O)NC(c2ccco2)N3)C1 (configuration not stated),19,
Cn1c(C(=O)NCc2ccccn2)cc2c(=O)n(C)c3ccccc3c21,-11,
CCN1CCN(c2ncnc3c2cnn3-c2ccc(Cl)cc2)CC1,-7,
O=C(CN1C(=O)COc2ccccc21)N(Cc1ccccc1)Cc1ccccn1,84*,HIV RNase H inh-2=39
C#CC(C)(CC)NC(=O)Cn1nnc(-c2ccc(S(C)(=O)=O)cc2)n1 (configuration not stated),-25,
COc1ccccc1-c1cc(C(=O)N2CCN(c3ccccc3OC)CC2)no1,78*,HIV RNase H inh-2=47
CC1(C)Cc2c(sc3ncnc(N)c23)CO1,-1,
COc1ccc(N2CCN(S(=O)(=O)c3cccs3)CC2)cc1,-11,
Cc1cc2nnc(SCC(=O)NCc3ccco3)n2c2ccccc12,-23,
C/C=C/CSc1nc2c(c(=O)[nH]c(=O)n2C)n1Cc1ccc(C)cc1,80*,HIV RNase H inh-2=72*
SMILES,HIV RNase H inh-1,others
COc1ccc(CNC(=O)C2CCN(S(=O)(=O)c3cccc4cccnc34)CC2)cc1,-27,
CCc1nnc(NC(=O)NCN2C(=O)C3C4C=CC(C4)C3C2=O)s1 (configuration not stated),-3,
O=C(CC1Oc2ccccc2NC1=O)NCCCN1CCN(C2CCCCC2)CC1 (configuration not stated),-4,
Cn1c(NC(=O)Cc2ccc(F)cc2)cc(=O)n(C)c1=O,-3,
O=C(C1CCN(S(=O)(=O)c2cccc3cccnc23)CC1)N1CCn2c1nc1ccccc12,-13,
COC(=O)c1ccc(CSc2nc3c(cnn3-c3ccc(Cl)cc3)c(=O)[nH]2)o1,59*,HIV RNase H inh-2=18
CN1CCN(c2ncnc3c2cnn3-c2ccc(Cl)cc2)CC1,-8,
CN1CCN(Cc2nc3c(c(=O)n(C)c(=O)n3C)n2CCc2ccccc2)CC1,-1,
Cc1noc(/C=C/c2ccco2)c1S(=O)(=O)N1CCC(C(=O)N2c3ccccc3CC2C)CC1 (configuration not stated),40,
CCOC(=O)N1CCC(NC(=O)C(NS(=O)(=O)c2ccc3c(c2)CCN3C(C)=O)C(C)C)CC1 (configuration not stated),-11,
CC1(C)Cc2cccc(OCC(=O)N3CCN(S(=O)(=O)c4ccccc4)CC3)c2O1,-47,
Cc1cc(Nc2cccc(C)c2C)n2nc(C)nc2n1,-17,
O=C1C2C3c4ccccc4C(c4ccccc43)C2C(=O)N1Cc1ccco1 (configuration not stated),-4,
COC(=O)C1=C(C)N=c2s/c(=C/c3ccoc3)c(=O)n2C1c1ccccc1 (configuration not stated),-2,
CCCCOc1ccc(CNn2c(C)nc3ccccc3c2=O)cc1,-5,
CCc1ccc2oc(=O)cc(CN3CCN(c4ccc(F)cc4)CC3)c2c1,11,
CC(C)(C)n1nc2c(c1NC(=O)c1cccc(C(F)(F)F)c1)CS(=O)C2 (configuration not stated),15,
COC(=O)c1ccccc1NC(=O)Cn1cnc2c(cnn2-c2ccccc2)c1=O,74*,HIV RNase H inh-2=30
O=C(c1ccc(=O)oc1)N1CCOCC1,2,
N#Cc1c(NC(=O)CN2CCN(S(=O)(=O)c3ccc4c(c3)OCCO4)CC2)sc2c1CCC2,70*,HIV RNase H inh-2=78*
Cc1csc(NC(=O)CSc2nnc(-c3ccc(S(=O)(=O)N4CCCC4)cc3)o2)n1,0,
CC(=O)c1cc(C#N)c(SCCC(C)C)nc1C,-18,
CC(C)C1(C)C(=O)N=C2c3ccccc3C(=O)N21 (configuration not stated),0,
CN1CCN(Cc2c(O)ccc3occ(C(=O)c4ccccc4)c23)CC1,-2,
Cc1cc(=O)n(CC(C)O)c(O)c1C#N (configuration not stated),1,
SMILES,HIV RNase H inh-1,others
CCN(CC)C(=O)CSc1nc2ccccc2c(=O)n1CCC(=O)NCc1ccc(F)cc1,-1,
O=C(Cn1c(-c2ccccc2)noc1=O)NCc1ccccc1,-7,
CCN(CC)C(=O)c1cn(CC)c(=O)c2cc(OC)c(OC)cc12,-16,
Cc1ccc(O)c(C(=O)c2cnc3c(c2)CN(CCC(C)C)C(=O)N3)c1,63*,HIV RNase H inh-2=?
CC(/C=N/n1cnnc1)=C\c1ccco1,-25,
COc1ccc(-n2c(SCC(=O)Nc3nccs3)nc3c(c2=O)SC(C)C3)cc1 (configuration not stated),-1,
N#CC1=C(N)Oc2n[nH]c(-c3ccc(F)cc3)c2C1c1ccncc1 (configuration not stated),13,
CCCCc1nc2ccccc2n2cc3c(=O)n(C)c(=O)n(C)c3c12,-21,
Cc1nn(CCc2nc(-c3ccco3)cs2)c2[nH]c(=O)cc(C(F)(F)F)c12,88*,HIV RNase H inh-2=69*
O=C(CSc1ccc2nnc(-c3ccccn3)n2n1)NCc1ccco1,3,
O=C1CCC(=O)N1c1ccccc1-c1ccccc1,-11,
CCc1ccccc1NC(=O)C(CC)Sc1nc2cc3c(cc2c(=O)n1Cc1ccco1)OCO3 (configuration not stated),78*,HIV RNase H inh-2=-12
CN1c2cccc3cccc(c23)N(C)C1(C)C,2,
Cn1cc(C2NC(=O)c3c(sc4c3CCCC4)N2)c2ccccc21 (configuration not stated),69*,HIV RNase H inh-2=?
COc1ccccc1N1CCN(C(c2cc3cc(C)ccc3[nH]c2=O)c2nnnn2C2CCCC2)CC1 (configuration not stated),54*,HIV RNase H inh-2=26
COC(=O)C1=C(C)N=c2s/c(=C/c3cccs3)c(=O)n2C1c1cccs1 (configuration not stated),-6,
CC1(c2ccc(Cl)cc2Cl)OCC(Cn2ccnc2)O1 (configuration not stated),-10,
CC(=O)Nc1nc2c(F)cccc2s1,-7,
Cc1cc(C(=O)NCc2cccnc2)n(-c2ccccc2)n1,-1,
COc1cc2c(cc1OC)C(=NCCC(=O)O)NC(C)(C)C2,-33,
O=C(Cn1c(=O)sc2ccccc21)Nc1ccc(S(=O)(=O)N2CCCC2)cc1,8,
Cc1cc(NC(=O)c2ccc3c(c2)C(=O)N(C2CCCCC2)C3=O)no1,64*,HIV RNase H inh-2=25
